Compounds with a hit are over-represented: about 7.7% of the library has one in this group of screens.
PD-1 reversal: activators reversing PD-1 mediated T-cell inhibition | primary human CD4 T cells, PD-L1 beads, CellTiter-Glo 96 h | activation, % (concentration not given with the values) | 29,000 tested, under 10 active | AID 2316; call rule not given here;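 further: 0% = median vehicle wells and 100% = positive control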
Shh pathway inh: Sonic Hedgehog pathway inhibition; Shh-LIGHT2 Gli-luciferase reporter, 30 h; inhibition, % (no concentration beside the values); actives 2.1% (n = 22,000);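 active means mean inhibition across valid replicates above about 65%, limit read from the data; inconclusive means mean under the limit, yet half or more replicates past it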;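 further: pathway switched on by Shh-conditioned medium diluted 1 in 25 in low serum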
NOMO-1 viab: STK33 inhibitor candidate reducing NOMO-1 cell viability; inhibition, % (test concentration not listed); NOMO-1 AML viability, CellTiter-Glo luminescence, 72 h; actives 7.5% (n = 37,000); in the data active means inhibition above about 80%; inconclusive means no clear call, values can overlap the other calls
* marks the source's active call; other numbers are inactive results; ? = inconclusive; . = no result shown; ! = not active in a repeat.

SMILES	PD-1 reversal	Shh pathway inh	NOMO-1 viab
Cc1noc(C)c1NC(=O)Nc1ccc2c(c1)CC(=O)N([C@H](C)CO)C[C@@H](C)[C@@H](CN(C)Cc1ccc(Oc3ccccc3)cc1)O2	-1	18	32
C[C@@H]1CN([C@H](C)CO)C(=O)Cc2cc(NC(=O)CCCCCC(=O)Nc3ccccc3N)ccc2O[C@H]1CN(C)Cc1ccc2c(c1)OCO2	0	.	49
C[C@H](CO)N1C[C@H](C)[C@@H](CN(C)Cc2ccc(-c3ccccc3)cc2)Oc2c(NC(=O)c3ccncc3)cccc2C1=O	-2	64	83*
CCOC(=O)Cc1c(SC)c2ccccc2n1C	0	-4	-9
COc1ccc(NC(=O)c2ccc(-c3ccc(-c4noc(C)n4)cc3C)cc2)cc1OCCN(C)C	.	?	115*
Cc1ccc2c(c1)C(O)(CC(=O)c1ccccc1[N+](=O)[O-])C(=O)N2 (configuration not stated)	.	.	15
C[C@H]1CN([C@@H](C)CO)C(=O)Cc2cc(NC(=O)CCCCCC(=O)Nc3ccccc3N)ccc2O[C@H]1CN(C)Cc1ccc(Cl)c(Cl)c1	2	.	127*
O=C(c1cccc(S(=O)(=O)NC2CCCCCC2)c1)N1CCCc2ccccc21	-3	33	34
C[C@@H]1CN([C@@H](C)CO)C(=O)c2cccc(NC(=O)Nc3ccc(C(F)(F)F)cc3)c2O[C@H]1CN(C)CC1CC1	-6	2	83*
C[C@H](CO)N1C[C@H](C)[C@H](CN(C)Cc2ccc(Oc3ccccc3)cc2)Oc2ccc(NC(=O)Cc3ccccc3)cc2CC1=O	.	.	116*
Cn1c(SCC(=O)N2CCc3ccccc32)nnc1-c1ccco1	.	.	-14
Cc1noc(C)c1S(=O)(=O)N(C)C[C@H]1Oc2ccc(NC(=O)Nc3ccc(C(F)(F)F)cc3)cc2CC(=O)N([C@@H](C)CO)C[C@H]1C	-1	.	92*
Cc1ccc(NC(=O)CC2Sc3ccc(C(F)(F)F)cc3NC2=O)c([N+](=O)[O-])c1 (configuration not stated)	3	.	13
C[C@@H]1CCCCO[C@H](CN(C)Cc2ccc(C(F)(F)F)cc2)[C@@H](C)CN([C@H](C)CO)C(=O)c2cc(NS(=O)(=O)c3ccc(F)cc3)ccc2O1	.	6	100*
CC(=O)OC1/C=C(/C(=O)O)CC/C=C(/C)C(=O)/C=C\C1(C)C (configuration not stated)	-8	65*	120*
COc1ccc(NC(=S)N2CCN(Cc3c(C)nn(C)c3C)CC2)cc1OC	3	.	-7
CC(=O)c1c(C)oc2ccc(N(C(=O)c3ccncc3)S(=O)(=O)c3ccc(F)cc3)cc12	0	.	31
CCOC(=O)c1sc(SCCS(=O)(=O)c2ccc(Cl)cc2)c2c1CCCC2=O	0	16	30
COc1ccc(NC(=O)CN(c2ccccc2F)S(C)(=O)=O)cc1Cl	0	.	5
COc1cc(C(=O)OC[C@@]2(O)CO[C@H](OC3C(CO)OC(OC(C)/C=C/C4(O)C(C)CC(O)CC4(C)C)C(O)C3O)[C@@H]2O)cc(OC)c1O (some centres not stated)	0	-29	2
O=C(CN1CCCc2ccccc21)Nc1ccc(Cl)c(Cl)c1	0	37	39
C[C@H]1CN([C@@H](C)CO)C(=O)Cc2cc(NC(=O)Nc3ccc(F)cc3)ccc2O[C@H]1CN(C)Cc1ccc(C(F)(F)F)cc1	0	-23	126*
Cn1c(SCC(=O)Nc2cccc3ccccc23)nnc1-c1cccs1	-5	.	7
C[C@@H]1CCCCO[C@@H](CN(C)C(=O)Nc2ccc(C(F)(F)F)cc2)[C@@H](C)CN([C@H](C)CO)C(=O)c2cc(NS(=O)(=O)c3ccc(Cl)cc3)ccc2O1	-9	119*	?
C=C(C)C(=O)O[C@H]1[C@H]2C(=C)C(=O)O[C@@H]2C[C@@H](C)[C@@H]2O[C@@H]2C(=O)[C@](C)(O)[C@@H]1OC(C)=O	-20	85*	122*
SMILES	PD-1 reversal	Shh pathway inh	NOMO-1 viab
O=C(CSc1ncnc2sc(-c3ccccc3)cc12)Nc1ccccc1C(F)(F)F	-3	.	50
CO[C@@H]1CC(OC2CCC3(C)C(CCC45CCC(C6=CC(=O)OC6)C(C)(CCC43)C5=O)C2)O[C@H](C)[C@@H]1O[C@@H]1O[C@H](CO[C@@H]2O[C@H](CO)[C@@H](O)[C@H](O)[C@H]2O)[C@@H](O)[C@H](O)[C@H]1O (some centres not stated)	-10	-34	119*
CC(Oc1ccc(Br)cc1)C(=O)NCCN1CCOCC1 (configuration not stated)	.	.	-3
Cc1ccc(-c2nn(CCC(=O)Nc3cccc(Cl)c3)c(=O)c3ccccc23)cc1	2	.	-5
N#Cc1c(C(F)(F)F)cc(-c2cccs2)nc1SCC(O)COc1ccc(Cl)cc1 (configuration not stated)	-6	.	58
C[C@@H]1CN([C@H](C)CO)C(=O)c2cc(NC(=O)c3ccncc3)ccc2O[C@H]1CN(C)Cc1ccc(-c2ccccc2)cc1	-2	89*	93*
C[C@H](CO)N1C[C@H](C)[C@H](CN(C)S(=O)(=O)c2ccc(Cl)cc2)Oc2ccc(NC(=O)Nc3ccc4c(c3)OCO4)cc2CC1=O	-2	43	126*
